From the supplement of paper PMC10849652
Of roughly 8,800 targets only a part is listed; those with a hit were picked by preference. About 0.5% of all pairs of compound and target were hits.

Experiments:
Test in all cases: log2 fold change, soluble protein after heating vs DMSO (PISA); higher = thermal stabilisation; K562 lysate, 10 uM; active = over 0.2 and 3.5 SD of the protein, either way, in both replicates (recomputed)
[1] = compound: C#Cc1cccc(Nc2ncnc3cc(OCCOC)c(OCCOC)cc23)c1 [erlotinib]
Method in brief: (§1)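 To prepare the extract, K562 pellets were dounce-homogenised in PBS pH 7.4 with 1 mM MgCl2, giving crude material at 1 mg/mL protein. This was treated with 10 μM compound for 30 min, then heated in aliquots for 3 min over 48°C-58°C before pooling and addition of NP-40 to 0.5% at 4°C. Centrifugation at 21,000xg for 90 min left soluble protein in the supernatant, which TMTpro 16plex LC-MS/MS quantified with equalised channel sums. Results are log-two fold changes in thermal stability compared with solvent controls, from duplicates.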

[2] = compound: C/C(=N\NC(=O)C1=CC(=CC=C1)S(=O)(=O)N2CCOCC2)/C3=C(C=CC(=C3)Cl)O
Method in brief: as §1

[3] = compound: C1=CC(=CC=C1C2=NC3=C(N2)C=C(C=C3)C(=O)N)OC4=CC=C(C=C4)Cl
Method in brief: as §1

[4] = compound: C1=CC2=C(C=CC(=C2)/C=C\3/C(=O)NC(=NCC4=CC=CS4)S3)N=C1
Method in brief: as §1

[5] = compound: C1=CC2=NC=CN=C2C=C1/C=C/3\C(=O)NC(=O)S3
Method in brief: as §1

[6] = compound: C1=CC=C(C=C1)C2=NC(=C(N2)C3=CC=NC=C3)C4=CC(=C(C=C4)Cl)O
Method in brief: as §1

[7] = compound: C1=CC=C2C(=C1)C3=NNC4=CC=CC(=C43)C2=O
Method in brief: as §1

[8] = compound: C1CCN(C1)C(=O)NC2=CC=CC(=C2)NC3=NC=C(C(=N3)NCCC4=CN=CN4)Br
Method in brief: as §1

[9] = compound: C1CN(CCC1(CC2=CC=C(C=C2)Cl)N)C3=NC=NC4=C3C=CN4
Method in brief: as §1

[10] = compound: C1COCCN1CCN2C3=CC=CC=C3N=C2NC(=O)C4=CC(=CC=C4)[N+](=O)[O-] [IRAK-1-4 Inhibitor I]
Method in brief: as §1

[11] = compound: C=CC(=O)N1CCC[C@@H](n2nc(-c3ccc(Oc4ccccc4)cc3)c3c(N)ncnc32)C1 [ibrutinib]
Method in brief: as §1

[12] = compound: CC(=O)c1cnc2ccc(-c3cc(Cl)c(O)c(Cl)c3)nc2c1N[C@H]1CC[C@H](CN(C)C)CC1
Method in brief: as §1

[13] = compound: CC(C)(C)Cn1c(N)nc2ccc(-c3[nH]c(C(C)(C)C)nc3-c3ccc(F)cc3)nc21 [ralimetinib]
Method in brief: as §1

[14] = compound: CC(C)(O)CC(=O)NCCn1ccc2ncnc(Nc3ccc(Oc4cccc(C(F)(F)F)c4)c(Cl)c3)c21
Method in brief: as §1

[15] = compound: CC(C)C1=C2N=C(C=C(N2N=C1)NCC3=CC=CC=C3)NCCCCCCN
Method in brief: as §1

[16] = compound: CC1=C(C(CC(=O)N1)C2=CC=C(C=C2)C(F)(F)F)C(=O)NC3=C(C=C4C(=C3)C=NN4)F
Method in brief: as §1

[17] = compound: CC1=C(C2=C(C=C1)C(=O)C3=CC=CC=C3N2CCCN)C
Method in brief: as §1

[18] = compound: CC1=C(C=C(C=C1)NC(=O)C2=CC(=CC=C2)C(C)(C)C#N)NC3=CC4=C(C=C3)N=CN(C4=O)C
Method in brief: as §1

[19] = compound: CC1=C(C=C(C=C1)NC(=O)C2=CC(=CC=C2)N(C)C)NC(=O)C3=CC=C(C=C3)O
Method in brief: as §1

[20] = compound: CC1=CC=C(C=C1)SC2=C3C=C(SC3=CN=C2)C(=O)N
Method in brief: as §1

Measured: log2 fold change

HAUS3 (UniProt Q68CZ6)
inactive: [1] 0.022 | [2] 0.01 | [3] -0.033 | [4] 0.016 | [5] -0.028 | [6] 0.004 | [7] -0.06 | [8] -0.045 | [9] 0.019 | [10] 0.025 | [11] -0.025 | [12] -0.021 | [13] 0.009 | [14] -0.019 | [15] 0.001 | [16] 0.022 | [17] 0.026 | [18] 0.014 | [19] 0.025 | [20] 0.025

ITPKA (UniProt P23677)
inactive: [1] 0.021 | [2] -0.042 | [3] 0.041 | [4] 0.043 | [5] 0.006 | [6] 0.046 | [7] 0.006 | [8] -0.07 | [9] 0.011 | [10] -0.013 | [11] 0.043 | [12] -0.009 | [13] 0.007 | [14] -0.044 | [15] 0.011 | [16] 0.023 | [17] 0.002 | [18] -0.012 | [19] 0.022 | [20] 0.026

HARS (UniProt P12081)
UniProt P12081, sequence (P12081 whole entry, looked up): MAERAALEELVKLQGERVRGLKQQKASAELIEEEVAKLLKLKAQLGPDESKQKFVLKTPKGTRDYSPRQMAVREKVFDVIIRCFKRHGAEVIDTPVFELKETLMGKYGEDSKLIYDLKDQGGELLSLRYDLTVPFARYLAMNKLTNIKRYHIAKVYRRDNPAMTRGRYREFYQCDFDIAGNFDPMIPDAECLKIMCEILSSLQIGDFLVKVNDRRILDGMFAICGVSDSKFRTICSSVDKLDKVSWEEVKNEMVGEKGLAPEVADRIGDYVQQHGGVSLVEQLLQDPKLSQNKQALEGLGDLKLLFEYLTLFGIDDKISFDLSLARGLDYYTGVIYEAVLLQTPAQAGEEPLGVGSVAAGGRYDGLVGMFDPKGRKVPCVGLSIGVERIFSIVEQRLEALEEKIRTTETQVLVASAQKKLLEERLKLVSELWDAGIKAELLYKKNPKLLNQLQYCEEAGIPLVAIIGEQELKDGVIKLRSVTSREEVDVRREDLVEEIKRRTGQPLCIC
inactive: [1] -0.034 | [2] 0.006 | [3] -0.002 | [4] 0.021 | [5] -0.036 | [6] -0.005 | [7] 0.019 | [8] -0.016 | [9] 0.001 | [10] -0.002 | [11] -0.049 | [12] 0.022 | [13] -0.002 | [14] 0.015 | [15] -0.039 | [16] -0.015 | [17] 0.008 | [18] 0.005 | [19] 0.008 | [20] 0.005

KBTBD4 isoform 2 (UniProt Q9NVX7)
inactive: [1] 0.09 | [2] 0.013 | [3] 0.036 | [4] 0.013 | [5] -0.096 | [6] 0.016 | [7] -0.073 | [8] -0.028 | [9] 0.013 | [10] -0.017 | [11] 0.051 | [12] -0.026 | [13] -0.069 | [14] 0.009 | [15] -0.039 | [16] -0.156 | [17] -0.045 | [18] 0.142 | [19] -0.014 | [20] 0.031

KDM5C (UniProt P41229)
UniProt P41229, sequence (P41229 whole entry, looked up): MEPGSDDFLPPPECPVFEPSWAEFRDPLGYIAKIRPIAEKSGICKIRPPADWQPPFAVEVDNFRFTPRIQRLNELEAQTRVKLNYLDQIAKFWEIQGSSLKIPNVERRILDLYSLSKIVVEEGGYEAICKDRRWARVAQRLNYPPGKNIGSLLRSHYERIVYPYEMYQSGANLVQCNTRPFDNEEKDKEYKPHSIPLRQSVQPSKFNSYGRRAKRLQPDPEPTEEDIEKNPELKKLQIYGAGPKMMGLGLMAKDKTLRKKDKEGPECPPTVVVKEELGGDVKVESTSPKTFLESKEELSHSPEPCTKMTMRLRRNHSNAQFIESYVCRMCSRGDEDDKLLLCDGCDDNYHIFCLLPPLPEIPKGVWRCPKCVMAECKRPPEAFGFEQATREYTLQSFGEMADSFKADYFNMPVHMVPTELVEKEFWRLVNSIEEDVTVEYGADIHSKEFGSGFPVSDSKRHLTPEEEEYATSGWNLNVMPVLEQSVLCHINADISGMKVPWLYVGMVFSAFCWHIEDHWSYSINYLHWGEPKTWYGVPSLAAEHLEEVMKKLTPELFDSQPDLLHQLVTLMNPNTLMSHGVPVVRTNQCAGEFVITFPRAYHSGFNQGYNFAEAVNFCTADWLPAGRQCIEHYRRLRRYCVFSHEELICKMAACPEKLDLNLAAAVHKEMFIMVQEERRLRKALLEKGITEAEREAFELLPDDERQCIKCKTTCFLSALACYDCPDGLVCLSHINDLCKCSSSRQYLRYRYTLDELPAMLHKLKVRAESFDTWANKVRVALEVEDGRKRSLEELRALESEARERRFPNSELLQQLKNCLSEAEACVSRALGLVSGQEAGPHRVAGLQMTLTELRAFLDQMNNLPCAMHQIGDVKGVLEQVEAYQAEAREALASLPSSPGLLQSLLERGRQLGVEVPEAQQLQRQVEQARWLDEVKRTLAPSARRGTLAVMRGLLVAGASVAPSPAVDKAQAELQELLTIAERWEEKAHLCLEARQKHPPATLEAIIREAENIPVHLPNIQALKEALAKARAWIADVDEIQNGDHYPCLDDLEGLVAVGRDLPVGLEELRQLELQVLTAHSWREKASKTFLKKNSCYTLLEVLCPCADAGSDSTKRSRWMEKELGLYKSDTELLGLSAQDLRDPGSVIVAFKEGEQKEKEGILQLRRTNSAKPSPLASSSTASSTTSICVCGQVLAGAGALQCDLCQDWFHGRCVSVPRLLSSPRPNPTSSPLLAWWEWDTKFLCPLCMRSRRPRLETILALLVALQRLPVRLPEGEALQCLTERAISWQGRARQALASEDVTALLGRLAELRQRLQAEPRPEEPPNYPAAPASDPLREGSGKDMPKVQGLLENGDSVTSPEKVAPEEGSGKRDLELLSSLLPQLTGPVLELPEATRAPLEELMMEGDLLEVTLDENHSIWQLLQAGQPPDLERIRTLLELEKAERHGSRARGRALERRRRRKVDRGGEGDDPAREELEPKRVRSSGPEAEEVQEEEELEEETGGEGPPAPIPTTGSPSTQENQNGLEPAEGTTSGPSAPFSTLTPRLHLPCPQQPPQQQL
inactive: [1] 0.052 | [2] 0.017 | [3] 0.022 | [4] -0.059 | [5] -0.009 | [6] -0.041 | [7] -0.031 | [8] -0.053 | [9] -0.002 | [10] 0.01 | [11] 0.089 | [12] -0.132 | [13] 0.005 | [14] -0.02 | [15] 0.015 | [16] 0.01 | [17] 0.012 | [18] -0.013 | [19] 0.031 | [20] 0.001

HDAC2 (UniProt Q92769)
UniProt Q92769, sequence (Q92769 whole entry, looked up): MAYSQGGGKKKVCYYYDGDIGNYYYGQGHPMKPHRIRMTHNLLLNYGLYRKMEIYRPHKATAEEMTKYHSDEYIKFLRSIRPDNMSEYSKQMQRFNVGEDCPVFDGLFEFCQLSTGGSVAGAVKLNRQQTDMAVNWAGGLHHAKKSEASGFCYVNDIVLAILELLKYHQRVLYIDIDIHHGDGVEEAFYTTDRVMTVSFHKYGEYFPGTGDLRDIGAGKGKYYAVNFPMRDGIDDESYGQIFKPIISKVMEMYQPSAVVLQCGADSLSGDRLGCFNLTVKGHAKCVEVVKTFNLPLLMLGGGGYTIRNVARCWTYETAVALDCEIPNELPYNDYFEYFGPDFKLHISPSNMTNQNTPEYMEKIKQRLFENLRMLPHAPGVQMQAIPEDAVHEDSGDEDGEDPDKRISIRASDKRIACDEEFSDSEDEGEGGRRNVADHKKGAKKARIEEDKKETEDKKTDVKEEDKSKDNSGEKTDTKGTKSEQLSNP
inactive: [1] -0.02 | [2] 0.021 | [3] -0.001 | [4] 0.012 | [5] -0.013 | [6] -0.004 | [7] -0.009 | [8] -0.013 | [9] -0.001 | [10] -0.017 | [11] 0 | [12] -0.008 | [13] -0.005 | [14] -0.029 | [15] -0.001 | [16] -0.013 | [17] -0.01 | [18] -0.025 | [19] -0.016 | [20] -0.013

GNL3 (UniProt Q9BVP2)
inactive: [1] 0.004 | [2] -0.072 | [3] 0.002 | [4] 0.009 | [5] -0.062 | [6] 0.015 | [7] -0.011 | [8] 0.021 | [9] 0.014 | [10] 0.033 | [11] 0.023 | [12] -0.063 | [13] -0.026 | [14] -0.021 | [15] 0.05 | [16] -0.005 | [17] -0.073 | [18] 0.009 | [19] -0.007 | [20] -0.057

HDAC6 (UniProt Q9UBN7)
inactive: [1] -0.025 | [2] -0.002 | [3] -0.025 | [4] -0.006 | [5] -0.014 | [6] -0.042 | [7] -0.034 | [8] -0.001 | [9] -0.023 | [10] 0.008 | [11] -0.051 | [12] 0.003 | [13] -0.024 | [14] -0.041 | [15] -0.014 | [16] -0.036 | [17] -0.002 | [18] 0.008 | [19] -0.01 | [20] 0.01

IMPDH2 (UniProt P12268)
inactive: [1] 0.001 | [2] -0.009 | [3] -0.018 | [4] -0.018 | [5] -0.013 | [6] -0.028 | [7] -0.003 | [8] 0.019 | [9] -0.003 | [10] 0.011 | [11] 0.049 | [12] -0.003 | [13] 0.034 | [14] 0.028 | [15] 0.025 | [16] -0.034 | [17] 0.019 | [18] 0.017 | [19] -0.006 | [20] 0.016

IGF2BP3 (UniProt O00425)
UniProt O00425, sequence (O00425 whole entry, looked up): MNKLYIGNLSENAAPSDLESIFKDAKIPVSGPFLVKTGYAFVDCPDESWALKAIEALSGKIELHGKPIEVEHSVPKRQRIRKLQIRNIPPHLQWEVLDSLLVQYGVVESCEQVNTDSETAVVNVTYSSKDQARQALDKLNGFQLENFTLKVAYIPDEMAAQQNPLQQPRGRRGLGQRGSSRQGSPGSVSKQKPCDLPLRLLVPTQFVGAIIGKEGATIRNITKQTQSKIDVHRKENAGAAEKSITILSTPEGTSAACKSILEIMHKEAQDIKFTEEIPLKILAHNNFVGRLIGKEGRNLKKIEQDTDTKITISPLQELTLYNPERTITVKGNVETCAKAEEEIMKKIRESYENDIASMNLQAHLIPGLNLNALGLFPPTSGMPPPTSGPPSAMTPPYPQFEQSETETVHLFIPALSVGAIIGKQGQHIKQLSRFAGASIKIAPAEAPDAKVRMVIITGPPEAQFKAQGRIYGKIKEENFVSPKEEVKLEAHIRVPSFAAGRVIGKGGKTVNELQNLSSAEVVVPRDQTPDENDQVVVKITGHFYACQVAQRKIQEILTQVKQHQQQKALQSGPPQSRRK
inactive: [1] 0.04 | [2] 0.023 | [3] -0.007 | [4] 0.003 | [5] 0.005 | [6] 0.024 | [7] -0.067 | [8] 0.026 | [9] 0 | [10] -0.018 | [11] 0.006 | [12] -0.019 | [13] -0.012 | [14] 0.011 | [15] 0.024 | [16] -0.009 | [17] 0.011 | [18] -0.047 | [19] 0.007 | [20] 0.021

ISOC2 (UniProt Q96AB3)
UniProt Q96AB3, sequence (Q96AB3 whole entry, looked up): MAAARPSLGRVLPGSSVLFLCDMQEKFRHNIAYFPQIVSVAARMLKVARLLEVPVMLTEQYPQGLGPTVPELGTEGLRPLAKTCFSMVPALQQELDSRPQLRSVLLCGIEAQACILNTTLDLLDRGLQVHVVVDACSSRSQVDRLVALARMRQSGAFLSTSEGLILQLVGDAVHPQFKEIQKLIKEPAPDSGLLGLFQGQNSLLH
inactive: [1] -0.018 | [2] 0.003 | [3] 0.001 | [4] -0.035 | [5] -0.006 | [6] -0.072 | [7] 0.003 | [8] -0.007 | [9] -0.001 | [10] 0.053 | [11] 0.017 | [12] -0.021 | [13] 0.056 | [14] 0.024 | [15] 0.014 | [16] -0.004 | [17] -0.131 | [18] 0.054 | [19] 0.041 | [20] 0.035

IFITM3 (UniProt Q01628)
UniProt Q01628, sequence (Q01628 whole entry, looked up): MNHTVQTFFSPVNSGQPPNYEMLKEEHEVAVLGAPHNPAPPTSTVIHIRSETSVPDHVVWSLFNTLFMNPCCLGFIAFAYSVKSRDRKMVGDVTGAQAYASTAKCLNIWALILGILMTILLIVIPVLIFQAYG
inactive: [1] -0.136 | [2] -0.11 | [3] 0.062 | [4] 0.004 | [5] -0.094 | [6] -0.122 | [7] 0.084 | [8] -0.095 | [9] -0.069 | [10] -0.026 | [11] -0.07 | [12] -0.042 | [13] 0.179 | [14] 0.078 | [15] 0.003 | [16] -0.173 | [17] -0.117 | [18] -0.133 | [19] -0.026 | [20] 0.129

HSD17B10 (UniProt Q99714)
UniProt Q99714, sequence (Q99714 whole entry, looked up): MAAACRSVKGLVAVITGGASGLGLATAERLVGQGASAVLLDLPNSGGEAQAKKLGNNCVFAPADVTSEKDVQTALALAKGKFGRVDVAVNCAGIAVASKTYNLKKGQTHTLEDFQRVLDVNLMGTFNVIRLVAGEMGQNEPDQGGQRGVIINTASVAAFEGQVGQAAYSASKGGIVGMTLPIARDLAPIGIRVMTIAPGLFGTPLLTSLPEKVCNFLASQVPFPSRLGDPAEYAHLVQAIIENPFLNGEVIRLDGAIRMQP
inactive: [1] 0.018 | [2] -0.044 | [3] 0.035 | [4] -0.023 | [5] 0.01 | [6] 0.016 | [7] -0.054 | [8] -0.03 | [9] 0.054 | [10] 0.012 | [11] -0.012 | [12] -0.018 | [13] 0.004 | [14] -0.003 | [15] 0 | [16] -0.026 | [17] -0.031 | [18] -0.018 | [19] -0.007 | [20] -0.025

GMIP (UniProt Q9P107)
UniProt Q9P107, sequence (Q9P107 whole entry, looked up): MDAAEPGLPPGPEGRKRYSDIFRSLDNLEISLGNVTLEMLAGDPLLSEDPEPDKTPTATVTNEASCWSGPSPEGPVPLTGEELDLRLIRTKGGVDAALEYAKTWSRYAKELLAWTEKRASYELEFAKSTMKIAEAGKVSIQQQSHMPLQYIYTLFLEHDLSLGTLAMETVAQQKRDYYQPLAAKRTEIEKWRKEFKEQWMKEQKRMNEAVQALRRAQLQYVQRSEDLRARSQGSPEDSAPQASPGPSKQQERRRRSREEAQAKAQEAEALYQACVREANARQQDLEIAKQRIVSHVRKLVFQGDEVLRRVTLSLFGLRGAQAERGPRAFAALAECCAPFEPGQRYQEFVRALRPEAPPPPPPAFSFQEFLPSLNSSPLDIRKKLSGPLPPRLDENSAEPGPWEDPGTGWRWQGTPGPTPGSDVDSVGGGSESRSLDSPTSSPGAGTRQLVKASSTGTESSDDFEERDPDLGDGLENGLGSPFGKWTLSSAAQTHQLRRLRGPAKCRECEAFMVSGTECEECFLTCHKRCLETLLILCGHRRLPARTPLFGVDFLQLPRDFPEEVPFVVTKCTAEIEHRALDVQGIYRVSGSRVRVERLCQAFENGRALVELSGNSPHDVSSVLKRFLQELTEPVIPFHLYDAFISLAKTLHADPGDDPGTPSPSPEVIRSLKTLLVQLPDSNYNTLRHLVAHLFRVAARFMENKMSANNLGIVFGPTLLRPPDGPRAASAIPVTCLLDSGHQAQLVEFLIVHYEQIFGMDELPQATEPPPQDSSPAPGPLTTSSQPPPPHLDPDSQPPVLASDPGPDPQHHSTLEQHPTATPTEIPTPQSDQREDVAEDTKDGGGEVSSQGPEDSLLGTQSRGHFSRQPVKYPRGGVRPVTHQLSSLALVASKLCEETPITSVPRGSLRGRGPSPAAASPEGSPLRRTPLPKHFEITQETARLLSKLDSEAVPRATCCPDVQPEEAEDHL
inactive: [1] 0.014 | [2] 0.019 | [3] -0.02 | [4] -0.029 | [5] 0.009 | [6] 0.068 | [7] 0.03 | [8] -0.063 | [9] 0.019 | [10] 0.025 | [11] 0.182 | [12] 0.027 | [13] 0.023 | [14] -0.11 | [15] -0.017 | [16] 0.029 | [17] 0.03 | [18] 0.019 | [19] -0.068 | [20] 0.045

GPX4 (UniProt P36969)
UniProt P36969, sequence (P36969 whole entry, looked up): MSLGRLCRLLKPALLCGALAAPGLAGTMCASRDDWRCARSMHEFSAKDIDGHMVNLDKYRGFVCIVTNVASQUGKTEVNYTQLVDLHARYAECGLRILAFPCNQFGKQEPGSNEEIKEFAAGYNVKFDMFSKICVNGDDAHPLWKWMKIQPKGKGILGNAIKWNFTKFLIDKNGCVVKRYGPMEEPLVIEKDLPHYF
inactive: [1] 0.02 | [2] 0.051 | [3] -0.037 | [4] -0.016 | [5] 0.04 | [6] -0.029 | [7] -0.06 | [8] 0.024 | [9] 0.021 | [10] 0.012 | [11] -0.013 | [12] 0.01 | [13] 0.011 | [14] 0.018 | [15] -0.004 | [16] 0.006 | [17] -0.002 | [18] 0.014 | [19] 0.003 | [20] 0.039

KDM1A (UniProt O60341)
inactive: [1] -0.005 | [2] 0.106 | [3] 0.021 | [4] 0 | [5] -0.006 | [6] -0.019 | [7] -0.071 | [8] -0.019 | [9] -0.009 | [10] -0.003 | [11] 0.007 | [12] -0.011 | [13] 0.018 | [14] -0.016 | [15] 0.019 | [16] -0.004 | [17] 0.003 | [18] -0.004 | [19] 0.044 | [20] 0.003
